The full list was thinned out, with hits kept by preference.
FXIa single inh: blocks human coagulation factor XIa activity; P03951; inhibition, % at 10 µM; hit rate 0.3% among 33,000; purified human FXIa, fluorogenic AMC substrate cleavage;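 active means inhibition above 40% in the primary screen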;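 further: 0% = enzyme without compound and 100% = blank wells lacking enzyme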
Target sequence (P03951 19-387 limits assumed): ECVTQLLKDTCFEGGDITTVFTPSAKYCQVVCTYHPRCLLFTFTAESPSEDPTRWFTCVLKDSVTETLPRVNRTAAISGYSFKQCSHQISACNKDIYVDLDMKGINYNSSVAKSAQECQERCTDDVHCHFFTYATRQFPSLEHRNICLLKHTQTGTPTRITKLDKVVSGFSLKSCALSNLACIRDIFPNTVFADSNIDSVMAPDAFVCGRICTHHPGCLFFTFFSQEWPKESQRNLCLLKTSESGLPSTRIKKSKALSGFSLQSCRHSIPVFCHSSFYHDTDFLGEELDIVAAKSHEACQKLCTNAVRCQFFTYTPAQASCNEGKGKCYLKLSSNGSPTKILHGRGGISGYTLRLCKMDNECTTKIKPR
Target sequence (P03951 388-625 limits assumed): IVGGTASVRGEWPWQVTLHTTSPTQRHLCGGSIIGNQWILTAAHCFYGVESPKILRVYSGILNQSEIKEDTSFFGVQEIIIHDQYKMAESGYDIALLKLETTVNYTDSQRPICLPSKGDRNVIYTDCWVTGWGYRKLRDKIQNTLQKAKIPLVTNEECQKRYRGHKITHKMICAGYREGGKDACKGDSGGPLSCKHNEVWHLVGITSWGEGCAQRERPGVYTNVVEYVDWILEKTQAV
FXIIa inh: blocks human coagulation factor XIIa activity; P00748; purified human FXIIa, AMC substrate fluorescence, 2 h; hit rate 0.2% among 33,000; inhibition, % at 10 µM; in the data active means inhibition above about 30%;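 further: 0% = enzyme with vehicle only and 100% = no enzyme blank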
Active calls of the source: *; / = no result given.

SMILES | FXIa single inh | FXIIa inh
CC1Cc2nc(SCC(=O)Nc3nc4ccccc4s3)n(C)c(=O)c2S1 (centres undefined) | 1.8 | 7.5
O=C(c1ccc2c(c1)OCO2)N1CCN(c2ccc(F)cc2)CC1 | 3.8 | 33.2*
CCCC(=O)N(CCc1ccc(OC)cc1)Cc1nc2ccccc2c(=O)[nH]1 | 2.5 | 12.6
O=C(c1cccs1)N1CCN(S(=O)(=O)Cc2ccccc2)CC1 | -1.0 | 7.8
Cc1cc(=O)[nH]c(-n2[nH]c(C)cc2=O)n1 | 47.9* | 2.8
O=C(Nc1cccc2c1CCCC2)c1ccncc1 | 1.0 | 8.9
O=S(=O)(Cc1ccccc1)N1CCC(c2nc(-c3cccs3)no2)CC1 | 45.6* | -10.2
CCCNC(=O)C1CNc2ccccc2O1 (centres undefined) | 7.0 | 4.6
CCCn1c(Nc2ccccc2C)nc2ccccc21 | -7.8 | -1.3
O=C(C1CCC1)N(CCc1ccccc1)Cc1nc2ccccc2c(=O)[nH]1 | 1.0 | 34.1*
COc1ccc(NC(=O)CN2CCN(C3c4ccccc4-c4ccccc43)CC2)cc1 | 6.4 | 8.2
CC(=O)Nc1cccc(-c2nnc(SCC(=O)n3c4c(c5ccccc53)CCCC4)n2C)c1 | -0.7 | -3.4
Cc1cccc2c(=O)c(C(=O)NCCCN3CCOCC3)c[nH]c12 | -1.3 | 2.3
O=C(Nc1ccc(N2CCN(C(=O)c3ccccc3)CC2)cc1)c1ccc2c(c1)OCO2 | 36.0 | /
Cc1cccc(OCc2nc(C)cc(=O)[nH]2)c1 | -1.6 | 3.0
CC(C)CSc1nc2c(=O)[nH][nH]c(=O)c2n1Cc1ccccc1 | 0.4 | 4.4
CN(CC(=O)Nn1cnnc1)S(=O)(=O)c1ccccc1 | -3.8 | 9.4

High-throughput results: PubChem BioAssay, PCMD
